Source: PubChem (several laboratories)
PG9 Ab binder: small molecules binding HIV-1 gp120 antibody PG9 | inhibition, % at 6.7 µM | 360,000 tested, 0.43% active | AID 624416 | TR-FRET gp120-PG9 antibody binding; in the data active = inhibition above about 8.5%
GC-A act: GC-A (human) enzyme activation; P16066; HEK293 GC-A cells, cGMP TR-FRET, EC30 ANP; 0% at EC30 ANP, 100% saturating ANP; activation, % at 10 µM; 370,000 tested, 0.14% active; AID 1671463; in the data active = activation above about 40%
NPR2 activator: GC-B (human) receptor activation. HEK293-GC-B cells, CNP EC30, cGMP TR-FRET; 0% at EC30 CNP, 100% saturating CNP. activation, % at 10 µM. 370,000 tested, 0.11% active. AID 1920062;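 active = activation at 10 µM reaching about 35% in either raw or pattern-adjusted values, limit read from the data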
Target sequence (P20594 whole entry, looked up): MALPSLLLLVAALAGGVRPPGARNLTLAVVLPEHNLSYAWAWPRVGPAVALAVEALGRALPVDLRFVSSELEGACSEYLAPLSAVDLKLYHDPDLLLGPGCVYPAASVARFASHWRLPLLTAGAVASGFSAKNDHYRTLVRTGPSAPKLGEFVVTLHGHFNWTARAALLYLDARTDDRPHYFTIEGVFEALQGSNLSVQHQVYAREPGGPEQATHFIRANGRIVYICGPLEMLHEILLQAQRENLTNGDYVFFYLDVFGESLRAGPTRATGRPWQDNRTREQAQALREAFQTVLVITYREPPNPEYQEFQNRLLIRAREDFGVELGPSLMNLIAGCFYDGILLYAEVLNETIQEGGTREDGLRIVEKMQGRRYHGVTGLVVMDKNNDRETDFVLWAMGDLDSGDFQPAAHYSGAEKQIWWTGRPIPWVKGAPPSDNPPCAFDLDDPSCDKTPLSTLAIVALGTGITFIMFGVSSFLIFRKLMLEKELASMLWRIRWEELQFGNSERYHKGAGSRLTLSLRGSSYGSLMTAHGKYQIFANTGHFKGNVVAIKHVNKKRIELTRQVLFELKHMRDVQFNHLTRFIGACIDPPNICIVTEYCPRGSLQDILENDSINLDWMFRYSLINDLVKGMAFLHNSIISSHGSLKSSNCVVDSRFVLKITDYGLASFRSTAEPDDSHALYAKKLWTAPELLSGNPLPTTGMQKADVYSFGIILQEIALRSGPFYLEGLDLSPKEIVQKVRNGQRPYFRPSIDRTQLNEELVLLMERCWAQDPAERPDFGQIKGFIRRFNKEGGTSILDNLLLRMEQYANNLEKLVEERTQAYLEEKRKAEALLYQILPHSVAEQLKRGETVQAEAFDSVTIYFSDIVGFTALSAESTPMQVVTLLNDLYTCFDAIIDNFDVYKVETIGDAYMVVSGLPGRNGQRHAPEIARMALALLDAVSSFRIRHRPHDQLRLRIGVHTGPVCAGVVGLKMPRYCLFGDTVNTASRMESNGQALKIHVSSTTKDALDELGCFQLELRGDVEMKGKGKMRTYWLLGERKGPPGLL
Rev-erbA mod: modulators of human Rev-erb alpha DNA binding. P20393. Rev-erbα–FITC-DNA binding, fluorescence polarization, 90 min. activity, % at 10 µM. 370,000 tested, 0.79% active. AID 1259318;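 active = activity above about 14%, limit read from the data; passing the limit was not always enough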
V-ATPase pHluor: regulators of yeast V-ATPase proton transport; S. cerevisiae, pHLuorin cytosolic pH fluorescence; response, % at 10 µM; 350,000 tested, 0.37% active; AID 504577; in the data active = response mostly above about 7.3%, no sharp cut-off; inactive = mostly below about 5.4%; note: actives read high
VATPase regulator: regulators of yeast V-ATPase proton transport; response, % at 10 µM; shares compounds with V-ATPase pHluor; AID 602197; 980 tested, 2% active; S. cerevisiae pHLuorin cytosolic pH; in the data active = response above about 24%
Numbers stand for hits. A selection: hits, their analogues and other compounds. The true share with any hit is near 1.6%.

How did Cc1ccc(C)c(NC(=O)Cn2nnc(-c3ccncc3)n2)c1 do in these assays?
GC-A act: inactive; NPR2 activator: inactive; Rev-erbA mod: inactive

What do the screens show for `CCOC(=O)C1(C(=O)OCC)NC(=O)CC1CC` (stereo unspecified)?
PG9 Ab binder: inactive; GC-A act: inactive; NPR2 activator: inactive; Rev-erbA mod: inactive; V-ATPase pHluor: 12; VATPase regulator: inactive

What do the screens show for `Cc1ccc(-c2nc3ccccn3c2Nc2ccccc2)o1`?
PG9 Ab binder: inactive; GC-A act: inactive; NPR2 activator: inactive; Rev-erbA mod: inactive; V-ATPase pHluor: inactive

How did O=C(CSc1nnc(COc2ccc(Cl)cc2)n1Cc1ccco1)Nc1ccc2c(c1)OCO2 do in these assays?
GC-A act: inactive; NPR2 activator: inactive; Rev-erbA mod: inactive

Results for COc1ccc(C(=O)C2CCCN(C(=O)C3=CCCC3)C2)cc1OC (stereo unspecified) ?
PG9 Ab binder: inactive; GC-A act: inactive; NPR2 activator: inactive; Rev-erbA mod: inactive; V-ATPase pHluor: 10; VATPase regulator: inactive

What do the screens show for `Cc1nn(-c2ccccc2)c2sc(C(=O)NC3CCCC3)cc12`?
GC-A act: inactive; NPR2 activator: inactive; Rev-erbA mod: inactive

What do the screens show for `CCOC(=O)/C(C#N)=C1\C(=O)N(Cc2ccccc2)c2ccccc21`?
PG9 Ab binder: inactive; GC-A act: inactive; NPR2 activator: inactive; Rev-erbA mod: inactive; V-ATPase pHluor: 10; VATPase regulator: inactive

What do the screens show for `O=c1[nH]c2c(oc3ccccc32)c(=O)n1Cc1ccccc1`?
PG9 Ab binder: inactive; GC-A act: inactive; NPR2 activator: inactive; Rev-erbA mod: inactive; V-ATPase pHluor: inactive

Results for CCOC(=O)C1CCN(C(=O)c2ccc(N(C)S(C)(=O)=O)cc2)CC1 ?
PG9 Ab binder: inactive; GC-A act: inactive; NPR2 activator: inactive; Rev-erbA mod: inactive; V-ATPase pHluor: inactive

What do the screens show for `COc1ccc(-c2cc(=O)c3c(O)cc(O[C@@H]4O[C@H](CO[C@H]5O[C@H](C)[C@@H](O)[C@H](O)[C@@H]5O)[C@@H](O)[C@H](O)[C@H]4O)cc3o2)cc1O`?
Rev-erbA mod: inactive

Results for Cc1ccc(CNC2CCC23CCC(c2ccccc2)CC3)o1 (stereo unspecified) ?
GC-A act: inactive; NPR2 activator: inactive; Rev-erbA mod: inactive

What do the screens show for `O=C(O)c1ccc(Nc2ccc([N+](=O)[O-])c3nonc23)cc1`?
PG9 Ab binder: inactive; GC-A act: inactive; NPR2 activator: inactive; Rev-erbA mod: inactive; V-ATPase pHluor: inactive

What do the screens show for `COc1ccc(NC(=O)c2sc3nc(N4CCOCC4)c4c(c3c2N)CC(C(C)C)OC4)c(OC)c1` (stereo unspecified)?
PG9 Ab binder: inactive; GC-A act: inactive; NPR2 activator: inactive; Rev-erbA mod: inactive; V-ATPase pHluor: inactive

Results for COc1cccc(/C=C/C(=O)Nc2cc(S(=O)(=O)N3CCOCC3)ccc2OC)c1 ?
PG9 Ab binder: inactive; GC-A act: inactive; NPR2 activator: inactive; Rev-erbA mod: inactive; V-ATPase pHluor: 12; VATPase regulator: inactive

How did O=C1NC(=S)N/C1=C/c1cccc2ccccc12 do in these assays?
PG9 Ab binder: inactive; GC-A act: inactive; NPR2 activator: inactive; Rev-erbA mod: inactive; V-ATPase pHluor: 9.1; VATPase regulator: inactive

Results for COC(=O)[C@]12C[C@H](CC(=O)N3CCCC3)C(=O)N(Cc3cccc4ccccc34)C1=C[C@H](COCc1ccccc1)O[C@@H]2C ?
GC-A act: inactive; NPR2 activator: inactive; Rev-erbA mod: inactive

What do the screens show for `Cc1ncoc1C(=O)N1CCCC(C(=O)c2cccc(OC(C)C)c2)C1` (stereo unspecified)?
PG9 Ab binder: inactive; GC-A act: inactive; NPR2 activator: inactive; Rev-erbA mod: inactive; V-ATPase pHluor: inactive

What do the screens show for `CC(C)OCCCNC(=O)c1ccc2c(=O)n(Cc3ccc4c(c3)OCO4)c(=S)[nH]c2c1`?
PG9 Ab binder: inactive; GC-A act: inactive; NPR2 activator: inactive; Rev-erbA mod: inactive; V-ATPase pHluor: inactive

What do the screens show for `CN1CCN(C(=S)NC(=O)c2ccco2)CC1`?
PG9 Ab binder: inactive; GC-A act: inactive; NPR2 activator: inactive; Rev-erbA mod: inactive; V-ATPase pHluor: 11; VATPase regulator: inactive

What do the screens show for `O=C(CSc1nnc(-c2ccccc2)o1)NC1CCS(=O)(=O)C1` (stereo unspecified)?
PG9 Ab binder: inactive; GC-A act: inactive; NPR2 activator: inactive; Rev-erbA mod: inactive; V-ATPase pHluor: inactive; VATPase regulator: inactive

What do the screens show for `COc1ccc(OC)c(NC(=O)c2ccc(OC3CSC3)cc2)c1`?
PG9 Ab binder: inactive; GC-A act: inactive; NPR2 activator: inactive; Rev-erbA mod: inactive; V-ATPase pHluor: 13; VATPase regulator: inactive

What do the screens show for `Cc1nnc(SCc2nc3ccccc3s2)n1-c1ccccc1`?
PG9 Ab binder: inactive; GC-A act: inactive; NPR2 activator: inactive; Rev-erbA mod: inactive; V-ATPase pHluor: 8.3; VATPase regulator: inactive

Results for C=CCCC(=O)N[C@H]1CC[C@@]23CCCN2C(=O)CCC[C@H]3[C@H]1CCC ?
GC-A act: inactive; NPR2 activator: inactive; Rev-erbA mod: inactive

What do the screens show for `Cc1cccc(NC(=O)CCN2C(=O)c3ccccc3C2=O)n1`?
PG9 Ab binder: inactive; GC-A act: inactive; NPR2 activator: inactive; Rev-erbA mod: inactive; V-ATPase pHluor: inactive

What do the screens show for `COc1ccc(-n2c(N)c(C(=O)NCC3CCCO3)c3nc4ccccc4nc32)c(OC)c1` (stereo unspecified)?
PG9 Ab binder: inactive; GC-A act: 40; NPR2 activator: 40; Rev-erbA mod: inactive; V-ATPase pHluor: inactive

What do the screens show for `COc1ccc(C(=S)N2CCN(C)CC2)cc1Br`?
PG9 Ab binder: inactive; GC-A act: inactive; NPR2 activator: inactive; Rev-erbA mod: inactive; V-ATPase pHluor: 8.0; VATPase regulator: inactive

How did COc1ccc(C2=NS(=O)(=O)N(C)C(C(=O)NC3CCCCC3)=C2)cc1 do in these assays?
PG9 Ab binder: inactive; GC-A act: inactive; NPR2 activator: inactive; Rev-erbA mod: inactive; V-ATPase pHluor: 11; VATPase regulator: inactive

How did O=C(NCc1ccc(Cl)cc1)C1CCCN(c2ncccn2)C1 (stereo unspecified) do in these assays?
GC-A act: inactive; NPR2 activator: inactive; Rev-erbA mod: inactive

What do the screens show for `NNC(=O)COc1cccc(C(F)(F)F)c1`?
PG9 Ab binder: inactive; GC-A act: inactive; NPR2 activator: inactive; Rev-erbA mod: inactive; V-ATPase pHluor: 12; VATPase regulator: inactive

How did CC(=O)N1CCN(CCN2C(C)=CC(=C(C#N)C#N)C=C2C)CC1 do in these assays?
PG9 Ab binder: inactive; GC-A act: inactive; NPR2 activator: inactive; Rev-erbA mod: inactive; V-ATPase pHluor: inactive

How did CCn1c(SCC(=O)c2ccc(-c3ccccc3)cc2)nnc1-c1ccccc1OC do in these assays?
GC-A act: inactive; NPR2 activator: inactive; Rev-erbA mod: inactive
